In the library only some 3.1% were active in any assay of this set; here they are far more common.
PLK1 PBD inh: qHTS for Inhibitors of PLK1-PDB (polo-like kinase 1 - polo-box domain): Primary Screen; Serine/threonine-protein kinase PLK1 (Homo sapiens), P53350; Plk1 PBD binding of FITC phosphopeptide, fluorescence polarization; Potency, µM, hits mostly inhibitors; hit rate 2.8% among 360,000; AID 720504, 2013; also: series mostly up to about 57 µM; nearly all actives have a fitted effect of over 65% in size
Target sequence (P53350 whole entry, looked up, the tested form may be a part): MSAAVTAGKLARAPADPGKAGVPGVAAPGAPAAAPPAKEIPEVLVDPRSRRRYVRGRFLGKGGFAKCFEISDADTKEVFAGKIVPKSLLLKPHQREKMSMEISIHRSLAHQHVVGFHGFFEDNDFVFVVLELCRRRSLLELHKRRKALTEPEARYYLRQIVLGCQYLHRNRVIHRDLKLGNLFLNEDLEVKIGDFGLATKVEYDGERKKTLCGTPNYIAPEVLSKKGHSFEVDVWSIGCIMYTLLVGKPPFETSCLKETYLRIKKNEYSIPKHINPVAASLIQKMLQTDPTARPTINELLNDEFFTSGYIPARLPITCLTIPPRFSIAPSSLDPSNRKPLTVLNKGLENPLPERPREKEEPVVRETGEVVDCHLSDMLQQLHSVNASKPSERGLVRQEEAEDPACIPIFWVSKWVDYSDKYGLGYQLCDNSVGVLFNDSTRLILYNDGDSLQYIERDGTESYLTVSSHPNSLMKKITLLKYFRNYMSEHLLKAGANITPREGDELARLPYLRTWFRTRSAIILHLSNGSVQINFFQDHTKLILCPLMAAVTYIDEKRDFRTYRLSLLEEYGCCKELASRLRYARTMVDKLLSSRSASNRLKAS
TDP1 block: qHTS Assay for Inhibitors of Tyrosyl-DNA Phosphodiesterase (TDP1) | Tyrosyl-DNA phosphodiesterase 1 (Homo sapiens), Q9NUW8 | recombinant TDP1, AlphaScreen DNA substrate cleavage | Potency, µM (titrated, usually from 130 µM), actives largely listed as inhibitors | hit rate 0.28% among 350,000; also: nearly all actives have a fitted effect of over 40% in size
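Steps: enzyme plus compound, 15 min RT; add biotin/phosphotyrosine-FITC oligonucleotide (15 nM final), react 5 min; add donor/acceptor beads (10 ug/ml final), 10 min; read AlphaScreen. Tdp1 at 1 nM final.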
Tb PFK inh: qHTS Assay to Find Inhibitors of T. brucei phosphofructokinase; hit rate 0.17% among 330,000; Potency, µM (titrated, usually from 57.5 µM), most hits filed as inhibitors; AID 485367, 2010; T. brucei PFK, ADP-Glo luminescence; also: nearly all actives have a fitted effect of over 60% in size
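PFK 1.25 nM, F6P 0.5 mM, ATP 0.1 mM, 0.1 M TEA pH 8.0, 5 mM MgCl2, 0.01% Tween20, 0.1% BSA; 45 min RT. ADP-Glo readout. qHTS titration up to 57 uM; curves fitted, compounds curve-classed.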
VDR inh: Inhibitors of the vitamin D receptor (VDR): qHTS | hit rate 0.93% among 400,000 | Vitamin D3 receptor (Homo sapiens), P11473 | Potency, µM, actives largely listed as inhibitors | VDR-SRC2-3 peptide fluorescence polarization, 2 h
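Compounds are added to VDR with labelled SRC2-3 coactivator peptide and held 2 h at room temperature. Inhibition of the VDR–peptide interaction is then read as a change in fluorescence polarization.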
Pin1 inhibitor: qHTS Assay to Find Inhibitors of Pin1; Peptidyl-prolyl cis-trans isomerase NIMA-interacting 1 (Homo sapiens), Q13526; Pin1 FP peptide displacement, HiFluor488, 10 min; Potency, µM (highest dose often 115 µM), hits mostly inhibitors; hit rate 0.009% among 390,000; active = well fitted inhibition curve with a large enough effect in the polarisation, with a control signal flat, not every such curve was filed as active; inconclusive = small, poorly fitted or top-dose-only effect, or effect the other way, or a change in a side signal; inactive = no such curve, though single readings can be large or run the other way; the % refers to the polarisation
ASM inhibitor: Inhibitors of Secretory Acid Sphingomyelinase (S-ASM): qHTS | Sphingomyelin phosphodiesterase (Homo sapiens), P17405 | placental ASM, HMU-PC fluorogenic substrate, 60 min | Potency, µM (titrated, usually from 57.5 µM), usual class: inhibitors | hit rate 0.006% among 340,000
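qHTS format. ASM enzyme prepared from human placenta hydrolyses the fluorogenic substrate HMU-PC0 (9 uM final) over 60 min at 37 °C after a 10 min compound preincubation.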
A number is an active result; – = inactive; ? = inconclusive; · = no result given. Unless noted, calls follow the shape of the dose curve; as a rule, active = well fitted curve in the direction sought with a large enough effect; inconclusive = small, poorly fitted or top-dose-only effect, or another doubt; inactive = no such curve, though single readings can be large; an effect the other way counts as inactive or inconclusive.

SMILES | PLK1 PBD inh | TDP1 block | Tb PFK inh | VDR inh | Pin1 inhibitor | ASM inhibitor
CC(C)(C)c1ccc(C(=O)NCC(c2cccnc2)N2CCc3ccccc3C2)cc1 (stereo not drawn) | · | – | · | – | – | ·
CCCCCCCCC1=NCCc2c1[nH]c1ccccc21 | 24µM | · | – | ? | – | –
CC(C)c1ccc(NC(=O)CN2C(=O)COc3ccc(S(=O)(=O)N4CCCCC4)cc32)cc1 | · | – | · | – | – | ·
Cc1ccccc1CS(=O)(=O)c1ncc(Cl)c(C(=O)Nc2nnc(C(C)C)s2)n1 | · | – | · | ? | – | ·
O=C(Nc1cc(C(=O)Nc2ccc(S(=O)(=O)O)cc2S(=O)(=O)O)cc(C(=O)Nc2ccc(S(=O)(=O)O)cc2S(=O)(=O)O)c1)Nc1cc(C(=O)Nc2ccc(S(=O)(=O)O)cc2S(=O)(=O)O)cc(C(=O)Nc2ccc(S(=O)(=O)O)cc2S(=O)(=O)O)c1 | · | 5µM | · | – | · | ·
Cc1ccc(N2C(=O)C3C(C2=O)N2CCCN2C3c2ccccc2)cc1C (stereo not drawn) | ? | – | – | ? | – | –
CCOc1cc(/C=C2\CN(CC)C/C(=C\c3ccc(O)c(OCC)c3)C2=O)ccc1O | – | · | – | ? | – | –
O=C(/C=C/c1c(Cl)nc2ccccn12)N1CCN(c2ccc(F)cc2)CC1 | – | 79µM | – | ? | – | –
Nc1cccc(N2C(=O)c3cccc4c(N)ccc(c34)C2=O)c1 | 10.6µM | · | – | – | · | –
O=S(=O)(N/N=C\c1c(F)cccc1Cl)c1ccc(Cl)cc1 | 15µM | – | – | ? | – | –
O=S(=O)(Nc1nc2ccccc2nc1Nc1ccc(N2CCOCC2)cc1)c1cc(Cl)ccc1Cl | 12µM | – | – | – | ? | –
CCOC(=O)c1ccc(NC(=O)C2CCCN(c3ncnc4onc(-c5ccc(F)cc5)c34)C2)cc1 (stereo not drawn) | · | – | · | – | – | ·
CC(=O)NCCc1nc2ccccc2n1CCOc1ccccc1 | 23.8µM | – | – | – | – | –
O=C1c2ccccc2-c2onc3ccc(NCc4ccco4)c1c23 | 3.4µM | 79µM | – | ? | ? | ?
CCN(Cc1ccccc1)C(=O)C1CCN(CC2CC=CCC2)CC1 (stereo not drawn) | – | – | – | – | – | –
Cc1ccc(NS(=O)(=O)c2cc(NC(=O)c3ccc4c(c3)NC(=O)CS4)ccc2Cl)c(C)c1 | 6µM | – | – | – | – | ?
CCCC1=NN2C(=N)/C(=C\c3cc(C)n(Cc4ccccc4)c3C)C(=O)N=C2S1 | ? | – | – | – | – | –
CC(Sc1nc(-c2ccccc2)cc(C(F)(F)F)n1)C(=O)O (stereo not drawn) | 27µM | – | – | – | – | –
O=C1NC2(CCCCCC2)C(=O)N1Cc1cccc([N+](=O)[O-])c1 | 27µM | · | – | ? | – | –
COc1ccc(NC(=O)CCn2c(-c3ccc(F)cc3)cc(C(C)=O)c2C)c(OC)c1 | · | – | · | – | – | ·
CCN(CC)CCCNc1ccc2ncn3c4ccc(O)cc4c(=O)c1c23 | 11µM | · | · | ? | · | –
COc1ccc(C(=O)/C=C2\C(=O)Nc3ccc(Br)cc32)cc1 | ? | · | · | ? | – | –
CCNC(=S)Nc1ccc(OCc2nc3ccccc3s2)cc1 | 9.47µM | · | – | 70.8µM | – | –
CC(C)(C)c1cc(CN(CCO)CCO)cc(C(C)(C)C)c1O | 2.12µM | – | – | ? | – | –
O=c1cc(CSc2nnc3ccccn23)c2c(ccc3ccccc32)o1 | 42.3µM | – | – | – | – | –
SMILES | PLK1 PBD inh | TDP1 block | Tb PFK inh | VDR inh | Pin1 inhibitor | ASM inhibitor
CCN(CC)S(=O)(=O)c1cc(NC(=O)c2ccc(Br)s2)ccc1C | 19µM | – | – | ? | – | –
S=c1[nH]nc(C2CCCCC2)n1/N=C/c1cccc(Br)c1 | – | · | – | – | – | –
Cc1nn(-c2ccccc2)c(N)c1Sc1ccc([N+](=O)[O-])cc1 | 12µM | – | – | ? | – | –
O=C(N/N=C/c1ccc(O)c(Br)c1)c1cc2c(ccc3ccccc32)o1 | – | – | – | – | – | –
COc1ccc(NC(=O)CSc2nnc(C3CC3)n2N)cc1 | – | – | – | – | – | –
O=C(c1cnccn1)N1CCC[C@@]2(CCN(c3ccccc3)C2)C1 | · | · | · | – | · | ·
COc1ccccc1CCNC(=O)Cn1c(=O)oc2ccccc21 | – | 17.8µM | – | – | – | –
CC(Sc1nnc(C(F)(F)F)n1C)C(=O)Nc1ccc(S(N)(=O)=O)cc1 (stereo not drawn) | 30µM | – | – | – | – | –
Cc1ccc(NC(=O)C(=O)NCC2CCCO2)cc1 (stereo not drawn) | – | – | – | – | – | –
